Source: PubChem
D1 antag: human D1 dopamine receptor antagonism; 360,000 tested, 3.2% active; HEK293 TREx D1 cells, calcium flux, dopamine EC80; active compounds read low; activity change, negative = inhibition, % at 10 µM; P21728; in the data active = activity change below about -30%; note: % is set by controls: 0 for no effect and ±100 for the full control effect
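HEK293 T-REx cells expressing inducible, force-coupled D1 receptor; no-wash Ca dye, 30–90 min RT. Cmpd → 180 s read at 1 Hz → EC80 DA → 180 s read.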
D1 ag: human D1 receptor agonism; P21728; 360,000 tested, 1% active; HEK293 T-REx D1 cells, calcium flux, agonist mode; activation, % at 2 µM; in the data active = activation above about 30%; note: 0% is about no effect
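Agonism was scored from calcium flux recorded over 180 s (1 read/s) after pintool compound addition, following a 10-cycle baseline. Cells were inducible force-coupled HEK293 TREx D1, plated overnight at 30 C and loaded with no-wash calcium dye.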
D1 potentiator: enhances dopamine response at the human D1 receptor | AID 504651 | 360,000 tested, 0.036% active | HEK293 TREx D1 cells, calcium flux, dopamine EC20 potentiation | P21728 | potentiation, % at 10 µM; in the data active = potentiation above about 30%; note: 0% is about no effect
DRD3 antagonist: blocks the human D3 dopamine receptor | P35462 | D3R cells, DiscoveRx beta-arrestin luminescence, antagonist mode; active compounds read low | max response, negative = inhibition, % | 360,000 tested, 2.5% active | AID 652054; in the data active = max response below about -50%; inconclusive = no clear call, values can overlap the other calls; note: % is set by controls: 0 for no effect and ±100 for the full control effect
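Cells plated overnight at 1500 cells/well, then exposed to library compounds with dopamine controls for 90 minutes at 37 degrees C. DiscoveRx reagent added for 30–60 minutes at room temperature; luminescence read, quantitative HTS format.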
D3 ag: activates the human D3 dopamine receptor | P35462 | D3R DiscoveRx beta-arrestin cells, luminescence, 90 min | max activation, % | 410,000 tested, 0.58% active; in the data active = max activation above about 30%; note: 0% is about no effect
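Cells at 1500/well, incubated overnight, then treated with pinned compounds (dopamine as control) for 90 min at 37 degrees C. DiscoveRx reagent added for 30 - 60 minutes at room temperature; luminescence read.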
Active calls of the source: *; ? = inconclusive; nt = no result given. Rows were chosen to be rich in hits. Some 6.1% of all compounds tested hit in one or more screens of this group.

SMILES	D1 antag	D1 ag	D1 potentiator	DRD3 antagonist	D3 ag
CC(C)(c1ccccc1)c1ccc(OCC(O)CNC2CCN(Cc3ccccc3)CC2)cc1 (centres undefined)	20	67*	4	?	-15
COc1cccc(CNC(=O)c2cc3oc4ccccc4c3n2C)c1OC	-32*	3	-10	11	4
COc1cc(CNCCSc2nnnn2C)cc(Cl)c1OCc1ccccc1	3	3	-4	nt	-11
CC(=O)OCC(=O)[C@@]1(O)CC[C@H]2[C@@H]3CCC4=CC(=O)CC[C@]4(C)[C@H]3[C@@H](O)C[C@@]21C	-11	0	6	-11	21
Cc1cccc(N=Nc2c(O)[nH]c3ccc(Br)cc23)c1	-3	7	-4	0	-1
O=C(CSc1ncnc2ccccc12)N1CCCC1	-74*	0	-4	-19	0
O=C(Nc1nnc(C2CC2)s1)c1ccc(Cl)c(S(=O)(=O)N2CCc3ccccc3C2)c1	16	3	-6	0	41*
Cc1ccc(CSc2nnc(SCC(=O)N/N=C/c3c(C)nn(-c4ccccc4)c3C)s2)cc1	-38*	1	-1	8	-1
CCOc1ccc(CCNC(=O)c2cn(CC)c3ccc(S(=O)(=O)N4CCc5ccccc5C4)cc3c2=O)cc1OCC	-47*	0	9	nt	-4
CCCCCn1c(=O)[nH]c2cc(C(=O)NCCN3CCC(C)CC3)ccc2c1=O	-12	3	-2	6	-28
NC(=O)CCCn1c(C(=O)c2cc(Cl)c(N)c(Cl)c2)c2ccc(C(F)(F)F)cc2[n+]1[O-]	-2	5	-1	23	-19
COc1ccc(OC)c(C2C3CN(C(C)C)CC=C3C(C#N)=C(N)C2(C#N)C#N)c1 (centres undefined)	-12	22	-2	-59*	1
CCOC(=O)[C@H](CCc1ccccc1)N[C@@H](C)C(=O)N1[C@H](C(=O)O)C[C@H]2CCCC[C@@H]21	nt	nt	nt	nt	-15
Cc1ccc(NC(=O)C2CCN(c3nc4ccccc4[nH]3)CC2)c(C)c1	-6	-1	-2	nt	1
COc1ccc(NC(=O)C2CCCO2)c(OC)c1 (centres undefined)	-9	2	3	-22	-4
CCOC(=O)c1sc(N/N=C/c2ccc(N(C)C)cc2)nc1C	-47*	0	-11	2	10
O=C(N/N=C/C(Br)=C/c1ccccc1)C1CC1	-41*	2	-6	4	12
